TSHR antag = human thyrotropin receptor antagonism. AID 504810. TSHR-expressing cells, TSH-stimulated cAMP HTRF, 2 h; hits give low values. P16473. actives 0.2% (n = 330,000). activity change, negative = inhibition, % at 11.5 µM;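 active = activity change below a set negative limit, meaning inhibition stronger than a set level, cut at about -70% in these data; inconclusive = activity change between two set negative limits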; also: % is scaled to controls: 0 for no effect and ±100 for the full control effect
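Cell-based HTRF cAMP assay; TSHR cells + compound, TSH EC80 (4nM final), 2 h, 37 deg C. Lysis with anti-cAMP cryptate and cAMP-d2, 30 min RT, read 665/620 nm.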
Akt phos inh = inhibitors of Akt phosphorylation. Neuro2A IGF-stimulated pAkt S473 HTRF, 20 min; hits give low values. activity change, % for hits at 50 µM. actives 0.32% (n = 360,000); in the data active = activity change below about -80%; inconclusive = mostly about -51% to -80%; also: % is scaled to controls: 0 for no effect and ±100 for the full control effect
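Single-point screen (50 µM final compound) in Neuro2A cells stimulated 20 min with 6 nM IGF at 37 deg C. After lysis, Ser473-phosphorylated Akt read by HTRF (ex 330 nm, em 615/665 nm) as the 665/615 ratio.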
RGS4 inh = human RGS4 inhibition; Transcreener GDP fluorescence polarization, RGS4-accelerated GTP hydrolysis; Potency, µM (highest dose often 114 µM), for the others: top-dose activity change, negative = inhibition, most hits filed as inhibitors; actives 0.039% (n = 390,000); AID 504845; also: potency is read from the fitted curve at half-maximal effect; % is scaled to controls: 0 for no effect and ±100 for the full control effect; nearly all actives have a fitted effect of over 75% in size
Target sequence (P49798 whole entry, looked up): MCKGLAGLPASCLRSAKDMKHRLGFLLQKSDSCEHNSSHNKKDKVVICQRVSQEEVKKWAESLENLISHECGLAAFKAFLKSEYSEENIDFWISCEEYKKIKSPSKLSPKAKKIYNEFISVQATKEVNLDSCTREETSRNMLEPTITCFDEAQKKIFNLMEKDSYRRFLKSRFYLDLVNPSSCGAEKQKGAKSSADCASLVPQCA
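MLSMR compounds (23 nl, pin-transferred) preincubated 10 min at room temperature with a 500nM (2x) first reagent, then RGS4 at 900nM (2x) plus Transcreener GDP mix added; fluorescence polarization (620/688 nm) read before and after 90 min at 30 °C.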
LDHA block = inhibitors of human lactate dehydrogenase A; purified LDHA, NADH/diaphorase-resazurin fluorescence; hits give low values; activity change, % (values are at about 110 or 230 µM); actives 0.15% (n = 480,000); AID 1347041; in the data active = activity change below about -30%; inconclusive = mostly about -25% to -30%;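 also: plate controls were DMSO wells for no effect and wells without enzyme for full effect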
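Resorufin fluorescence (ex540/em590), read at 0 and 20 min after diaphorase/resazurin addition, reports the NADH left after a 5 min room-temperature reaction of 2 nM human LDH5 with 0.06 mM NADH and 0.2 mM pyruvate.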
Glioma ERSR ind = ER stress response induction in glioma; actives 0.02% (n = 420,000); U87-MG GRP78 promoter luciferase reporter, 16 h; Potency, µM, for inactives: at the highest dose activation, usual class: activators; also: potency is read from the fitted curve at half-maximal effect; series mostly up to about 76 µM; % of control where 0% means no effect; nearly all actives have a fitted effect of over 35% in size
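Stably transfected U87-MG glioma cells carrying a GRP78-based luciferase sensor; 16 h compound incubation. Luminescence end-point read 10 min after Bright-Glo addition at room temperature.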
TCR act = activates T cell receptor signaling; primary human leukocytes, anti-CD3, IL-2 HTRF, 48 h; Potency, µM (top dose mostly 9.22 µM), for the others: top-dose activation of IL-2 secretion, most hits filed as activators; 330,000 tested, under 10 active; also: % of control where 0% means no effect
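Using a-CD3 beads without co-stimulation, primary human leukocytes were exposed to compounds for 48 hr. An HTRF IL-2 kit measured the cytokine, with europium-to-d2 energy transfer producing emission at 665nm upon 320nm excitation.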
Numbers without * were called inactive; i = inactive; ? = inconclusive; / = no result shown; ! = a repeat was not active; [ ] = remark or other dose. Sampled rows, rich in hits. Any-hit rate of the full collection: about 0.55%. Unless noted, calls follow the shape of the dose curve; as a rule, active = well fitted curve in the direction sought with a large enough effect; inconclusive = small, poorly fitted or top-dose-only effect, or another doubt; inactive = no such curve, though single readings can be large; an effect the other way counts as inactive or inconclusive.

SMILES	TSHR antag	Akt phos inh	RGS4 inh	LDHA block	Glioma ERSR ind	TCR act
Cc1[nH]c2ccccc2c1C(=O)CN1CCCCC1CCO (stereo not given)	-11	-109%*	-7%	3	-6%	-4%
CCOC(=O)C1CCN(S(=O)(=O)c2cc(Cl)c(C)cc2OC)CC1	6	-105%*	24%	-7	-6%	0%
O=C(CC1CCCCC1)Nc1ccc(-c2nc3ccccc3s2)cc1	/	/	/	-6	/	/
COc1ccccc1N1CCN(C2CCCN(C(=O)c3ccsc3)C2)CC1 (stereo not given)	/	i	-24%	3	-4%	-9%
CCCCC(=O)N1CCCC(c2nc3c(nnn3Cc3cc(C)ccc3C)c(=O)[nH]2)C1 (stereo not given)	-14	-118%*	32%	1	-2%	/
COc1ccccc1C(=O)N1CCN(Cc2cccnc2)CC1	0	i	4%	-33*	-3%	1%
COc1cccc(-c2nc(CS(=O)(=O)CC(=O)NCc3cccnc3)c(C)o2)c1	/	/	/	-34*	/	/
O=C(c1ccccc1F)N1CCN(Cc2ccc3c(c2)OCO3)CC1	-24	i	12%	-23	0%	/
CN(C)C(=O)c1ccc(NCC(=O)N2N=C(c3cc4ccccc4o3)CC2c2ccco2)cc1 (stereo not given)	/	/	/	7	/	/
CC(=O)c1cccc(NC(=O)c2sc3nc4n(c(=O)c3c2C)CCCC4)c1	-132*	i	-22%[11.4 µM]	-1	?	5%
CC(=O)N(c1ccc(N(C(C)=O)S(=O)(=O)c2ccccc2)cc1)S(=O)(=O)c1ccccc1	11	i	-2%	-66*	-3%	-2%
N#CCNC(=O)C1c2ccccc2Oc2ccccc21	-7	i	-18%	0	-3%	/
CCN1CCN(c2cc(C(=O)O)c3cc(NC(=O)C(C)C)ccc3n2)CC1	/	/	/	-19	/	/
Cc1ccc2[nH]c3c(c2c1)CCCC3NCC12CC3CC(CC(C3)C1)C2 (stereo not given)	/	/	/	1	/	/
O=C1CCCC/C1=C/Nc1ccc(S(=O)(=O)Nc2ncccn2)cc1	15	-120%*	8%	-3	-4%	2%
CCN(CC(=O)Nc1ccccc1C(F)(F)F)Cc1coc(-c2ccc(C)cc2C)n1	/	/	/	-1	/	/
CCOc1ccc(-c2nc(SCC(=O)Nc3ccc(C)c(C)c3)n3[nH]c(=O)cc3n2)cc1	/	/	-28%	-11	-1%	/
Cc1ccc2nc(C)cc(C(=O)NCc3ccco3)c2c1	/	/	/	22	/	/
COc1ccc(NC(=O)N(C)[C@H]2C[C@H]3c4[nH]c5ccccc5c4CCN3C[C@H]2[C@H](C)O)cc1	/	i	/	-25	6%	/
N#C/C(=C\c1cc(Br)c(I)o1)c1nc2ccccc2[nH]1	/	/	/	1	/	/
CCc1c(C)sc(NC(=O)C2CCCCC2)c1C#N	/	/	/	2	/	/
Cc1ccc(-c2nc(=Nc3ccccc3)sn2-c2ccccc2)cc1	/	/	-43%	3	-1%	/
CCCCc1nc2ccccc2c(NC(=O)CN2CCCC2)c1CCC	8	i	0%	-35*	-3%	2%[46.1 µM]
Cc1ccc(C)c(-c2cc(C)ncc2C)c1	/	/	/	-31*	/	/
CCCC(=O)N1CCN(c2nc(-c3ccco3)c3c(c2C#N)CCCC3)CC1	/	/	/	3	/	/
SMILES	TSHR antag	Akt phos inh	RGS4 inh	LDHA block	Glioma ERSR ind	TCR act
O=C1O/C(=C/Br)CCC1c1cccc2ccccc12 (stereo not given)	-7	/	9.5µM*	/	-14%	/
O=C(CSc1nc2ccccc2o1)Nc1nncs1	-1	-116%*	-52%	-10	-1%	3%
COc1cc(C2C(C(=O)c3ccco3)=C(O)C(=O)N2c2cc(C)on2)cc(Br)c1O (stereo not given)	3	-115%*	-16%	8	5%	-1%
COc1ccc(N(C(=O)c2ccccc2)S(=O)(=O)c2cccs2)cc1	6	i	?	-2	32µM*	2%
COCCNc1cnn(-c2ccccc2)c(=O)c1Cl	-122*	i	-9%	0	1%	-2%
COc1cccc(NC(=O)CN(CCc2ccccc2)S(=O)(=O)c2ccc(Cl)cc2)c1	/	/	1%	-59*	-1%	/
Nc1nnnn1/N=C/c1cc(Br)ccc1O	/	i	8%	-47*	-9%	4%
CCC(C)[C@@H](NC(=O)OC(C)(C)C)c1nnc(S(=O)(=O)Cc2cccc(C)c2)o1 (stereo not given in full)	-72*	i	-44%	-5	-15%	1%
CN(C)c1ccc(CN(Cc2ccco2)C(=O)c2ccc(C(C)(C)C)cc2)cc1	/	/	-22%	8	/	/
O=C(NCCc1ccc(F)cc1)c1cc2ccccc2oc1=O	-14	i	-19%	-1	-4%	-3%
COc1ccc(/C=N/NC(=O)c2cc(-c3ccc(C)cc3C)nc3ccccc23)cc1COC(C)=O	-2	-89%*	-13%	-1	-5%	-5%
Cc1cccc(Nc2nc(C)c(C(=O)Nc3ccccc3)s2)c1	/	/	/	1	/	/
CCOc1ccc(S(=O)(=O)N(CC(=O)Nc2cccc(OC)c2)c2ccccc2)cc1	/	/	/	-7	/	/
O=C(Nc1cccn(Cc2c(Cl)cccc2Cl)c1=O)C1CC1	-7	i	?	4	-1%	6%
CNC(=O)C1CCC(=O)N1Cc1ccc(C)cc1 (stereo not given)	-6	/	-1%	-5	-1%	2%
Fc1ccc(CSc2ncnc3sc4c(c23)CCCC4)cc1	-27	-114%*	-19%	-2	-1%	-3%
COc1ccc(Cc2nnc(SCC(=O)Nc3ccc(C)cc3C)[nH]c2=O)cc1	-5	i	-41%	-4	-3%	15%
O=C(NCc1ccc(Cl)cc1)c1ncoc1-c1cccs1	/	/	/	8	/	/
COC(=O)c1ccccc1OCCCCN1CC(C)OC(C)C1 (stereo not given)	21	i	-12%	-31*	-3%	10%[46.1 µM]
CCCOc1ccc(C2C3=C(CC(C)(C)CC3=O)Nc3cc4c(cc32)OCO4)cc1 (stereo not given)	/	/	/	4	/	/
CC1Cc2cc(-c3csc(NC(=O)Cc4cccs4)n3)ccc2N1S(C)(=O)=O (stereo not given)	-72*	i	-14%	0	-6%	2%
COc1ccc(C2C(C(=O)OCC3CCCO3)=C(C)NC3=C2C(=O)CC(c2ccco2)C3)cc1O (stereo not given)	-7	-113%*	-9%	0	-5%	4%
CCC(=O)N1CCN(c2ccc(NC(=O)c3cc4ccccc4o3)cc2Cl)CC1	-36	i	22%[11.4 µM]	-8	-12%	-6%
Clc1ccc2[nH]c3c(NCCN4CCOCC4)ncnc3c2c1	-8	i	-21%	-11	4%	-8%

Source: PubChem BioAssay
